Assay results taken from PubChem BioAssay (NCI).
This is part of a sample that, as a whole, favours compounds with a hit. Of some 83,000 tested, about 20% had one in any assay.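 The test compound was applied at a single concentration to cells in 96-well plates for 48 hours, and percent growth was recorded.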 Values without a mark were called inactive. The source made the active and inactive calls. How the source made its calls: active means growth percent below 10; inactive means the rest.

Legend:
Test in all cases: NCI-60 one-dose screen, 48 h (100 = growth as untreated, 0 = no growth, -100 = all killed)
Details in all cases: 10 µM unless noted
DU-145 prostate = tested on: DU-145 prostate
K-562 leukemia = tested on: K-562 leukemia
MALME-3M melanoma = tested on: MALME-3M melanoma
MDA-MB-231 breast = tested on: MDA-MB-231 breast
RXF 393 renal = tested on: RXF 393 renal
SF-268 CNS = tested on: SF-268 CNS
SF-295 CNS = tested on: SF-295 CNS
SF-539 CNS = tested on: SF-539 CNS
UACC-257 melanoma = tested on: UACC-257 melanoma
M14 melanoma = tested on: M14 melanoma
HCT-15 colon = tested on: HCT-15 colon
HT29 colon = tested on: HT29 colon
SNB-75 CNS = tested on: SNB-75 CNS
SNB-19 CNS = tested on: SNB-19 CNS
U251 CNS = tested on: U251 CNS
PC-3 prostate = tested on: PC-3 prostate
SK-MEL-5 melanoma = tested on: SK-MEL-5 melanoma
UACC-62 melanoma = tested on: UACC-62 melanoma
LOX IMVI melanoma = tested on: LOX IMVI melanoma
SK-MEL-28 melanoma = tested on: SK-MEL-28 melanoma

Row | SMILES | growth (DU-145 prostate) | growth (K-562 leukemia) | growth (MALME-3M melanoma) | growth (MDA-MB-231 breast) | growth (RXF 393 renal) | growth (SF-268 CNS) [%] | growth (SF-295 CNS) | growth (SF-539 CNS) | growth (UACC-257 melanoma) | growth (M14 melanoma) | growth (HCT-15 colon) | growth (HT29 colon) | growth (SNB-75 CNS) | growth (SNB-19 CNS) | growth (U251 CNS) | growth (PC-3 prostate) | growth (SK-MEL-5 melanoma) | growth (UACC-62 melanoma) | growth (LOX IMVI melanoma) | growth (SK-MEL-28 melanoma)
1 | Cn1cc(-c2ccc3cc(-c4ccc(CC(=O)Nc5cc(C(C)(C)C)nn5C)cc4)cnc3c2)cn1 | 14.8% | 13.8% | -9.19% (active) | -15% (active) | -18.6% (active) | 17.4 | 16.7% | 15.7% | 13.1% | 11.1% | 5.84% (active) | 22.6% | 3.79% (active) | 29.2% | 20.1% | 3.81% (active) | -35.4% (active) | -16.6% (active) | 14.1% | 16.7%
2 | CN(C)c1ccc2nc3ccc(=[N+](C)C)c([N+](=O)[O-])c-3sc2c1 | 54% | 23.8% | 9.75% (active) | 2.84% (active) | 79.7% | 33.4 | -1.42% (active) | 36.6% | 12.8% | 9.93% (active) | 32.1% | 59% | 91.6% | 56.6% | 6.01% (active) | 4.48% (active) | 19.5% | 34.1% | 4.03% (active) | 57.8%
3 | COc1nc2ccc(C)cc2cc1-c1nc2c(cnn2-c2ccc(Br)cc2)c(=O)[nH]1 | 53.4% | 16% | 73% | 76.1% | 15.9% | 49.6 | 26.7% | 12.1% | 47.4% | 27.7% | 40.5% | 10.3% | 25.9% | 41.8% | 15.2% | 28.1% | 51.1% | 29.1% | 34.1% | 39.3%
4 | O=C(Nc1ccc(Br)cc1F)c1cc(Br)ccc1O | 20.9% | 10.3% | -26.4% (active) | -38.1% (active) | -8.01% (active) | 14.5 | -59.7% (active) | 9.41% (active) | -17.2% (active) | 8.04% (active) | 4.49% (active) | 59.3% | 1.84% (active) | 19.6% | 13.8% | 11.9% | -93.7% (active) | -31.4% (active) | 6.99% (active) | 8.29% (active)
5 | CCOC(=O)C1=C(N)Oc2c(sc3c(C)cccc23)C1c1ccc(Cl)cc1 (stereo not given) | 21.6% | 9.65% (active) | 36.1% | 49.8% | -7.89% (active) | 55.5 | 4.92% (active) | 6.36% (active) | 63.4% | 20.6% | 15% | 14.8% | -9.45% (active) | 28.1% | 31.7% | 16.6% | 39.5% | 12.1% | 36.2% | 53.6%
6 | CCOC(=O)c1c(C)oc2ncnc(N3CCN(C(=O)COc4ccc(C(C)(C)C)cc4)CC3)c12 | 87.5% | 53.5% | 70.2% | 80.5% | 92.1% | 91 | 79.9% | 96.1% | 78.4% | 74.5% | 79.8% | 90.2% | 93.5% | 85.4% | 89.5% | 59.3% | 34.8% | 42.9% | 75.5% | 85.4%
7 | CCOC(=O)c1c(C)nc2c(c1N)CC(=O)N2Cc1ccc(F)cc1 | 100% | 93.3% | 116% | 97.9% | 101% | 96.4 | 95.3% | 92.9% | 96% | 94.8% | 95.9% | 90% | 95% | 97.1% | 91.2% | 80% | 92.9% | 90.1% | 93.5% | 111%
8 | Nc1ccccc1-c1cc2c(c3c1[nH]c1ccccc13)CCCCC2 | 102% | 98% | 117% | 90.3% | 113% | 97.2 | 103% | 116% | 105% | 92.5% | 86.9% | 88% | 105% | 104% | 103% | 92.1% | 93.8% | 95.4% | 86.7% | 107%
9 | O=C1CCC(C(=O)NCCNCCNC(=O)C2CCC(=O)N2)N1 (stereo not given) | 109% | 101% | 105% | 121% | 101% | 100 | 100% | 102% | 93% | 96.5% | 99.8% | 89.8% | 101% | 98.3% | 97.7% | 78.5% | 91.3% | 99.4% | 96.5% | 112%
10 | c1cc(-c2nnc(SSc3ncnc4nc[nH]c34)o2)ccn1 | 41.5% | 17% | 103% | 20.6% | 61.8% | 35 | 21.9% | 15.4% | 51.9% | 7.94% (active) | 37.3% | 18.9% | 56.8% | 93.1% | 72.4% | 51% | 72.1% | 11.8% | 9.77% (active) | 76.2%
11 | O=S(=O)(NCCCNc1cc(-c2c(-c3cccc(O)c3)nc3sccn23)ccn1)c1cccc2ccccc12 | 42.4% | 21.3% | 48.4% | 72.2% | 41.1% | 41.5 | 34.3% | 72.2% | 61.2% | 45.4% | 24.4% | 36.1% | 4.78% (active) | 66.5% | 46.2% | 30.4% | 37.3% | 39% | 33% | 67.3%
12 | c1ccc(-c2nc3nonc3nc2-c2ccccc2)cc1 | 68.2% | 52.4% | 55.4% | 43.9% | 51.1% | 62.9 | 72.3% | 79.1% | 63.3% | 84.9% | 68.3% | 82.7% | 65.4% | 77.8% | 58.3% | 46.5% | 63.8% | 58.7% | 56% | 90.3%
13 | COc1ccc(/C=C/c2c(C(=O)/C=C/c3ccc(C(F)(F)F)cc3)c(C)nc3ccccc23)cc1 | -81% (active) | 8.15% (active) | -46.7% (active) | -20.2% (active) | -83.9% (active) | 14.6 | -49.3% (active) | -76.2% (active) | -38% (active) | -15% (active) | -20.2% (active) | 7.38% (active) | 25.6% | -43.1% (active) | -69% (active) | -23.4% (active) | -79.9% (active) | -29% (active) | -91.2% (active) | -50.7% (active)
14 | COc1ccc(/C=N/Nc2cc(=O)[nH]c3ccc(C)cc23)cc1 | 105% | 79.5% | 114% | 126% | 95.4% | 115 | 96.2% | 101% | 105% | 86.3% | 87.9% | 94.7% | 108% | 95.2% | 97.1% | 79.1% | 69% | 89.4% | 91.5% | 101%
15 | N#Cc1cccc(NC(=O)c2cc(-c3ccc(F)cc3F)ccc2O)c1 | 18.4% | 13.3% | -25.1% (active) | -2.77% (active) | 3.07% (active) | 14.5 | 80.5% | 16.3% | -10% (active) | 23.6% | 13.3% | 104% | 11.5% | 13.7% | 13% | 20.3% | -98.5% (active) | 13.7% | 13.2% | 25.6%
